About 83,000 compounds went through this panel and 20% of them were active in at least one assay; those are over-represented in the sample as a whole.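 Plates (96-well) were seeded with cells, treated with compound at one concentration, and incubated for 48 hours before percent growth was determined.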 Values without a mark were called inactive. Active and inactive are the calls of the source. How the source made its calls: active means growth percent below 10; inactive means the rest.

The test system of the assay is MDA-MB-468 breast. Briefly: NCI-60 one-dose screen, 48 h (100 = growth as untreated, 0 = no growth, -100 = all killed). Conditions: 10 µM unless noted.
As to `COC(=O)C1(C)CCC[C@]2(C)[C@H]3C[C@H]4C(C(C)C)=C[C@]3(CC[C@@H]12)[C@H]1[C@@H]4[C@@H](OCC#CCN2CCOCC2)CC[C@@H]1OCC#CCN1CCOCC1` (stereo not given in full), the growth is 80%. Next, `COc1cc2oc(-c3cccc(NC(=O)c4cc(N)ccc4Cl)c3)cc(=O)c2c(OC)c1OC`: 95.3%; `CNC(=O)c1cc(Oc2ccc3nc(NC(=O)Nc4ccc(CN5CCOCC5)c(C(F)(F)F)c4)sc3c2)ccn1`: -17.2% (active); `CC(C)(C)C(CCc1ccc(Cl)cc1)N1CCN(C2CCCCC2)CC1` (stereo not given): 58.3%. Turning to `O=C(NCO)c1ccccc1`, the growth was 110%.
